Inconclusive results are not listed. Calls of active or inactive are those of the source. Unless noted, cut-off not given; nearly all actives show AC50 up to about 26 µM.

The nature of test [1]: viability loss in pontine glioma line – cell-based, SU-DIPG-XVII, MIPE5.0, CellTiter-Glo, qHTS, dose response (AID 1347060).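 On AC50: cells exposed to compound for 48 hours before viability readout.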 The settings on record: CellTiter-Glo ATP luminescence.
A short description of test [2]: viability loss in pontine glioma line – cell-based, SU-DIPG-XXV, MIPE5.0, CellTiter-Glo, qHTS, dose response (AID 1347065).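 Further: cells exposed to compound for 48 hours before ATP readout.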 The conditions noted are these: CellTiter-Glo ATP luminescence. Background: Cellular ATP, detected with luciferase, serves as a proxy for viable cell number.
Test [3] can be described thus: JHH-DIPG-1 glioma cell viability, MIPE5.0 library, CellTiter-Glo luminescence, qHTS (AID 1347067).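 Further: cells exposed to compound for 48 hours before readout.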 The conditions noted are these: JHH-DIPG-1 glioma viability, CellTiter-Glo ATP luminescence.
The nature of test [4]: growth inhibition of DIPG cells – cell-based, MIPE5.0 library, qHTS (AID 1347068; cut-off not given, nearly all actives have IC50 up to about 30 µM;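 on IC50: cells exposed to compound for 48 hours before viability readout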). The settings on record: SU-DIPG-XXV viability.
Test [5] in a line: EMT-state selective cytotoxicity in co-culture – imaging, PC-3E GFP, TEM4-18 mCherry, primary screen (AID 1345086;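 active means compounds killing one labelled cell type while sparing the other, by normalised counts and ratio limits, not self-fluorescent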;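 on all read-outs here: cells exposed to compound for 72 h before imaging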;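 on red/green cell ratio (normalised): normalised mesenchymal count divided by normalised epithelial count so high means epithelial killing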). The settings on record: PC-3E GFP / TEM4-18 mCherry co-culture, imaging cell counts, at 1 µM; for red/green cell ratio (normalised): actives lie on both sides, counts scaled to control wells, 1 = unselective.
Test [6] is described as follows: growth inhibition, single agent or in combination, cell-based, chromothripsis tumors, cisplatin or BGB combos (AID 1671449; in the data active means inhibition above about 80%;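 further: cells exposed for 96 hours; 0% = vehicle DMSO and 100% = killing by high DMSO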). The settings on record: LFS_MB_P medulloblastoma cells.
Test [7] in a line: growth inhibition, single agent and combos, cell-based, chromothripsis tumors, cisplatin or BGB combos (AID 1671450; in the data active means inhibition above about 80%;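 further: cells exposed to compound for four days; 0% = vehicle DMSO and 100% = cell killing by high DMSO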). The settings on record: HDN33 neuroblastoma cells, stronger effect = higher value.
A short description of test [8]: growth inhibition, single agents and combos, ICB984, cell-based, cisplatin or BGB combos, synergistic combos for chromothripsis tumors (AID 1671451; call rule not given here;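 further: cells exposed for 96 hours before readout; 0% = vehicle DMSO and 100% = killing by high DMSO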). The conditions noted are these: ICB984 medulloblastoma cells, drug combinations, stronger effect = higher value.
Test [9] can be described thus: growth inhibition, single agents and combos, LFS_MB_1R, cell-based, cisplatin or BGB combos, synergistic combos for chromothripsis tumors (AID 1671452; in the data active means inhibition above about 80%;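 further: cells exposed for 96 hours before readout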). The settings on record: LFS_MB_1R medulloblastoma cells, stronger effect = higher value.
A short description of test [10]: growth inhibition, single agents and combos, HTB85, cell-based, BGB or cisplatin IC20 combos, synergistic combos for chromothripsis tumors (AID 1671453; in the data active means inhibition above about 80%;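 further: cells exposed for 96 hours before readout; 0% = vehicle DMSO and 100% = high DMSO killing control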). The conditions noted are these: HTB85 osteosarcoma cells, drug combinations, stronger effect = higher value.
A short description of test [11]: growth inhibition, single agents and combos, CRL2098, cell-based, BGB or cisplatin IC20 combos, synergistic combos for chromothripsis tumors (AID 1671454; in the data active means inhibition above about 80%;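 further: cells exposed for 96 h before readout; 0% = vehicle DMSO and 100% = killing by high DMSO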). The settings on record: CRL2098 osteosarcoma cells, drug combinations, stronger effect = higher value.
A short description of test [12]: growth inhibition, single agents and combos, HD-MB03, cell-based, BGB or cisplatin IC20 combos, synergistic combos for chromothripsis tumors (AID 1671455; in the data active means inhibition above about 83%;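 further: 0% = vehicle DMSO and 100% = high DMSO as cytotoxic control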). The settings on record: HD-MB03 medulloblastoma cells, stronger effect = higher value.
Test [13] in a line: growth inhibition, single agents and combos, UWB1.289, cell-based, BGB or cisplatin combos, synergistic combos for chromothripsis tumors (AID 1671456; in the data active means inhibition above about 80%;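 further: cells exposed to compound for four days; 0% = vehicle DMSO and 100% = killing by high DMSO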). The settings on record: UWB1.289 ovarian carcinoma cells, stronger effect = higher value.
Test [14] in a line: growth inhibition, single agents and combos, LFS_MB_2R, cell-based, cisplatin combos, synergistic combos for chromothripsis tumors (AID 1671457; in the data active means inhibition above about 80%;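 further: cells exposed to compound for four days before readout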). The conditions noted are these: LFS_MB_2R medulloblastoma cells, stronger effect = higher value.
Test [15] in a line: growth inhibition, MDA-MB-436, cell-based, BGB or cisplatin combos, synergistic combos for chromothripsis tumors (AID 1671458; call rule not given here;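 further: cells exposed for 96 hours; 0% = vehicle DMSO and 100% = killing by high DMSO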). The settings on record: MDA-MB-436 breast carcinoma growth inhibition, drug combinations, stronger effect = higher value.
A short description of test [16]: UWB1.289_BRCA1 ovarian cancer growth, cell-based, BGB or cisplatin combinations (AID 1671459; in the data active means inhibition above about 80%). The conditions noted are these: UWB1.289 BRCA1 ovarian carcinoma, drug combinations, stronger effect = higher value.
Test [17] is described as follows: BT084 cell growth, single and combined drugs, ICGC_MB145, cisplatin and BGB IC40 combos (AID 1671461; in the data active means inhibition above about 80%;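 further: cells exposed to drugs for 96 hours; 0% = vehicle DMSO and 100% = high DMSO full killing control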). The conditions noted are these: BT084 medulloblastoma cells, drug combinations, stronger effect = higher value.
Test [18] is described as follows: RCMB18 cell growth, single agent and combined, cisplatin and BGB IC40 combos (AID 1671462; in the data active means inhibition above about 80%;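 further: cells exposed to compound for four days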). The settings on record: RCMB18 medulloblastoma cells, stronger effect = higher value.
The nature of test [19]: CRL1545 cell growth, single agent and combined, cisplatin and BGB IC20 combos (AID 1671464; in the data active means inhibition above about 80%;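 further: cells exposed to compound for 96 hours before readout; 0% = vehicle DMSO and 100% = high DMSO killing control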). The settings on record: CRL1545 osteosarcoma cells, stronger effect = higher value.
The mark [20] stands for this setting: measured here: epithelial PC-3E GFP cell survival.
Where [21] appears, read: measured here: mesenchymal TEM4-18 mCherry cell survival.
[22] abbreviates: measured here: combination with BGB IC40, at 0.05 µM.
Where [23] appears, read: measured here: with BGB IC20 combination, at 0.5 µM.
[24] abbreviates: measured here: with cisplatin IC20 combination, at 0.5 µM.
The mark [25] stands for this setting: measured here: combination with cisplatin, at 0.5 µM.
Where [26] appears, read: measured here: combination with cisplatin, at 5 µM.

Regarding `CCCCC[C@H](O)/C=C/[C@H]1[C@H](O)CC(=O)[C@@H]1CCCCCCC(=O)O`, the call in test [1], in test [2], in test [3] and in test [4] was inactive.
`CC(=O)N1CCN(c2ccc(OC[C@H]3CO[C@](Cn4ccnc4)(c4ccc(Cl)cc4Cl)O3)cc2)CC1`: the call in [1] was inactive.
Consider `COc1cccc2c1C(=O)c1c(O)c3c(c(O)c1C2=O)C[C@@](O)(C(=O)CO)C[C@@H]3O[C@H]1C[C@H](N)[C@@H](O)[C@H](C)O1`, for which, in test [5], the red/green cell ratio (normalised) was 2.46 (active). The results for the normalised cell number in [5] (setting [20]) and in test [5] (setting [21]) were 0.19 and 0.46, respectively. Besides, the AC50 was 332 nM (active) in test [1], 1180 nM (active) in test [2] and 2350 nM (active) in [3]. Besides, in [4], the IC50 was 9340 nM (active).
As to `CC[C@]1(O)CC2CN(CCc3c([nH]c4ccccc34)[C@@](C(=O)OC)(c3cc4c(cc3OC)N(C=O)[C@H]3[C@@](O)(C(=O)OC)[C@H](OC(C)=O)[C@]5(CC)C=CCN6CC[C@]43[C@@H]65)C2)C1` (some centres undefined), the red/green cell ratio (normalised) in [5] was 0.69 (inactive). The values for the normalised cell number in test [5] (setting [20]) and in test [5] (setting [21]) were 0.19 and 0.13, respectively.
`CC(C)N=c1cc2n(-c3ccc(Cl)cc3)c3ccccc3nc-2cc1Nc1ccc(Cl)cc1`: the red/green cell ratio (normalised) in test [5] was 0.91 (inactive). Also, the normalised cell number came out at 0.92 in test [5] (setting [20]) and 0.84 in test [5] (setting [21]). In addition, the inhibition in test [6] (at 0.5 µM, stronger effect = higher value) is -31% (inactive); in [6] (measured here: combination with BGB IC20, at 0.005 µM) it was 13.3%; in test [6] (measured here: combination with BGB IC40, at 0.005 µM), -22.3%; in [6] (setting [22]), -8.73%; in test [6] (measured here: combination with cisplatin, at 0.5 µM, stronger effect = higher value), -48.5%; in test [6] (measured here: combination with cisplatin, at 5 µM, stronger effect = higher value), 8.75%. Further, the inhibition in test [7] (BGB combo, at 5 µM) is -36.1%; in [7] (at 0.5 µM) it was -26.4% (inactive); in [7] (cisplatin combo, at 5 µM) it was -41.4%; in test [7] (setting [23]), -15.2%; in test [7] (setting [24]), -29%; in [7] (single agent, at 5 µM) it was -25%. For the same compound, the inhibition in [8] (BGB IC20 combo, at 0.005 µM) was -28.4%; in [8] (BGB IC40 combo, at 0.005 µM), 4.64%; in test [8] (BGB IC40 combo, at 0.05 µM), -16%; in test [8] (at 0.5 µM) it was -34.9% (inactive); in [8] (cisplatin combo, at 0.05 µM), -16%; in [8] (cisplatin combo, at 0.5 µM), -47.3%. Besides, the inhibition is -19.4% in [8] (cisplatin combo, at 5 µM); 1.51% in [8] (measured here: 5 uM single agent, at 5 µM); -25.1% (inactive) in test [9] (at 0.5 µM); -36.1% in [9] (setting [22]); -57.3% in test [9] (setting [25]); -48.3% in test [9] (setting [26]). Also, the inhibition is -37.4% (inactive) in test [10] (at 0.5 µM); -54.6% in [10] (measured here: with BGB IC20, at 0.5 µM); -21.7% in test [10] (measured here: with BGB IC20, at 5 µM); -36% in [10] (measured here: with cisplatin IC20, at 0.5 µM); -38.1% in [10] (measured here: with cisplatin IC20, at 5 µM); -29.1% in test [10] (single agent, at 5 µM). The inhibition in [11] (at 0.5 µM) was -74.7% (inactive); in [11] (measured here: combination with BGB at IC20, at 0.5 µM), -58.6%; in test [11] (measured here: combination with cisplatin at IC20, at 0.5 µM), -130%; in test [12] (at 0.5 µM), -15.1% (inactive); in test [12] (measured here: combo with BGB at IC20, at 0.5 µM), -15%; in test [12] (measured here: combo with cisplatin at IC20, at 0.5 µM), -18.6%. Moreover, the inhibition in test [13] (at 0.5 µM) was -8.97% (inactive); in test [13] (measured here: inhibition with BGB combination, at 0.05 µM) it was -17.6%; in test [13] (measured here: inhibition with cisplatin combination, at 0.05 µM) it was -17.6%; in [14] (at 0.5 µM), -8.06% (inactive); in [14] (setting [25]), 1.44%; in test [14] (setting [26]) it was -0.801%. For the same compound, the inhibition in test [15] (at 0.5 µM) was -2.64% (inactive); in test [15] (measured here: BGB combination, at 0.5 µM), -2.65%; in test [15] (measured here: BGB combination, at 5 µM), -11.8%; in [15] (measured here: cisplatin combination, at 0.5 µM), -12.6%; in test [15] (measured here: cisplatin combination, at 5 µM) it was 0.559%; in test [16] (BGB combination, concentration series, at 5 µM), -7.22%. Also, the inhibition in test [16] (at 0.5 µM) was -11.4% (inactive); in test [16] (cisplatin combination, concentration series, at 5 µM), 14.7%; in test [17] (at 0.5 µM) it was -8.65% (inactive); in test [17] (cisplatin combination, at 0.5 µM) it was -22.2%; in test [17] (cisplatin combination, at 5 µM), -55.6%; in [17] (measured here: BGB IC40 combination 0.05 uM, at 0.05 µM) it was 17%. Moreover, the inhibition in test [17] (single agent, at 5 µM) is -11.5%; in [18] (at 0.5 µM), -9.43% (inactive); in [18] (cisplatin combo, at 5 µM), -32.6%; in test [18] (measured here: BGB IC40 combination, at 0.05 µM), -2.04%; in [18] (setting [25]), -6.22%; in test [18] (single agent, at 5 µM), -9.57%. Moreover, the inhibition was -22.8% (inactive) in [19] (at 0.5 µM); -40.5% in test [19] (setting [23]); -13.9% in test [19] (setting [24]); -3.12% in test [19] (single agent, at 0.05 µM); -18.2% in test [19] (single agent, at 5 µM).
Regarding `Cc1c(O)c(=O)ccn1C`, in test [5], the red/green cell ratio (normalised) was 0.89 (inactive). For the same compound, the normalised cell number turned out to be 1.06 in test [5] (setting [20]) and 0.95 in test [5] (setting [21]).
`COc1cc([C@@H]2c3cc4c(cc3[C@@H](O[C@@H]3O[C@@H]5CO[C@@H](C)O[C@H]5[C@H](O)[C@H]3O)[C@H]3COC(=O)[C@H]23)OCO4)cc(OC)c1O`: the half-maximal activity concentration (AC50) in test [1] is 1660 nM (active). The call in test [3] and in test [4] was inactive.
Regarding `CC(=O)SCC(Cc1ccccc1)C(=O)NCC(=O)OCc1ccccc1` (centres undefined), the outcome in [1], in test [2], in test [3] and in test [4] was inactive.
As to `CN1CCN2c3ncccc3Cc3ccccc3C2C1` (centres undefined), the compound was classed as inactive in test [1], in test [2], in test [3] and in test [4].
For `CC(=O)OCC1O[C@@H](OC(C)=O)C(NC(=O)OCc2ccccc2)[C@@H](OC(C)=O)C1OC(C)=O` (some centres undefined), the red/green cell ratio (normalised) in test [5] was 0.94 (inactive). Also, the results for the normalised cell number in test [5] (setting [20]) and in test [5] (setting [21]) were 1.16 and 1.09, respectively.
In the same order, the values of `COC(=O)C1O[C@H](OCc2ccccc2)[C@@H](OC(C)=O)[C@@H](OC(C)=O)C1OC(C)=O` (some centres undefined) are 0.86 (inactive), 1.31 and 1.13.
Regarding `CC(=O)O[C@H]1C[C@@]2(C)C(CCC3[C@@]4(C)C=CC(=O)[C@@H](C)C4[C@H](OC(C)=O)C(=O)[C@@]32C)/C1=C(/CCC=C(C)C)C(=O)O` (some centres undefined), in test [5], the red/green cell ratio (normalised) was 0.99 (inactive). Besides, the figures for the normalised cell number in [5] (setting [20]) and in [5] (setting [21]) were 0.92 and 0.91, respectively.
For `CC(=O)O[C@H]1CC[C@]2(C)C3CC[C@@]4(C)C(CC5O[C@@]6(CCC(C)CO6)[C@@H](C)C54)C3CC[C@@H]2C1` (some centres undefined), in test [5], the red/green cell ratio (normalised) is 1.09 (inactive). In addition, the values for the normalised cell number in test [5] (setting [20]) and in test [5] (setting [21]) were 0.87 and 0.95, respectively.

For orientation: AC50 means the midpoint of the concentration-response curve, whichever way the signal moves. Broadly, the IC50 is the midpoint of a concentration-inhibition curve. A word on the inhibition: it is the drop in the measured response relative to a control, in per cent.

The values are drawn from PubChem BioAssay.
